Screening results as filed in PubChem BioAssay.
The sample as a whole holds a higher share of hits than the screen did.
nsP2pro primary = Primary qHTS for inhibitors of NSP2Pro chikungunya virus (CHIKV). FRET peptide cleavage, nsP2pro, fluorescence 1 h. 1.1% of 31,000 active. Potency, µM (top dose mostly 24.9 µM), inactives show at the highest dose activity change, negative = inhibition, actives largely listed as inhibitors; also: nearly all actives have a fitted effect of over 60% in size
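Enzyme 150 nM, substrate 2.5 uM (both final); Tris-HCl 10 mM pH 8.0 + 0.01% Tween 20; cpd up to 25 uM, 7 pts; 15 min preinc., 1 h RT; fluorescence ex 525/em 598.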
CHIKV nsP2 cell = Secondary cell base assay for inhibitors of NSP2Pro Chikungunya virus (CHIKV). shares compounds with nsP2pro primary. cell-based CHIKV nsP2 protease reporter assay. Potency, µM (series often up to 51.1 µM), without a hit: top-dose activity change, negative = inhibition, usual class: inhibitors. 10% of 450 active. AID 1964100, 2024; also: nearly all actives have a fitted effect of over 70% in size
CHIKV NSP2 FL = Selectivity profile for inhibitors of NSP2Pro chikungunya virus (CHIKV): Full length NSP2 enzyme counterscreen (CHIKV-NSP2). shares compounds with nsP2pro primary. Full-length CHIKV NSP2 protease enzymatic counterscreen. Potency, µM (top dose mostly 50.7 µM), without a hit: top-dose activity change, negative = inhibition, most hits filed as inhibitors. 39% of 410 active. AID 1964101, 2024; also: nearly all actives have a fitted effect of over 65% in size
Furin counterscr = Selectivity profile for inhibitors of NSP2Pro chikungunya virus (CHIKV): Human furin counterscreen. shares compounds with nsP2pro primary. Potency, µM (series often up to 50.6 µM), for inactives: at the highest dose activity change, negative = inhibition, hits mostly inhibitors. Recombinant human furin enzymatic counterscreen, fluorogenic substrate. 6% of 410 active
NS23 peptide cs = Selectivity profile for inhibitors of NSP2Pro chikungunya virus (CHIKV): Endogenous NS2/3 peptide Counterscreen | shares compounds with nsP2pro primary | 34% of 410 active | Potency, µM (titrated, usually from 51 µM), without a hit: at the highest dose activity change, negative = inhibition, most hits filed as inhibitors | Purified CHIKV nsP2 protease, endogenous NS2/3 peptide cleavage | AID 1964103, 2024; also: nearly all actives have a fitted effect of over 55% in size
Papain counter = Selectivity profile for inhibitors of NSP2Pro chikungunya virus (CHIKV): Papain Counterscreen; shares compounds with nsP2pro primary; purified papain protease activity, enzymatic inhibition; Potency, µM (top dose mostly 51 µM), inactives show top-dose activity change, negative = inhibition, hits mostly inhibitors; 5% of 410 active; AID 1964104, 2024
Target sequence (P00784 whole entry, looked up): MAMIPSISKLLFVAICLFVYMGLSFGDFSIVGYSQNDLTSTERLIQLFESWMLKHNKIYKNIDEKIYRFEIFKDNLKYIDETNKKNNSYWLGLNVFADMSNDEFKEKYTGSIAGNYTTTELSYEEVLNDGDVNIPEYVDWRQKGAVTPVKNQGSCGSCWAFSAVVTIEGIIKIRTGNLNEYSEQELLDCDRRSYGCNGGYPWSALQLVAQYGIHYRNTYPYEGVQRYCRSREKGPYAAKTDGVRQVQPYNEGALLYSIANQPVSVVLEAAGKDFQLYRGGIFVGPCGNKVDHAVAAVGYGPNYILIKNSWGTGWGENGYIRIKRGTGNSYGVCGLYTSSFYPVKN
nsP2pro conf qHTS = Confirmatory qHTS for inhibitors of NSP2Pro chikungunya virus (CHIKV) | shares compounds with nsP2pro primary | CHIKV nsP2 protease enzymatic activity, qHTS | Potency, µM (highest dose often 25.5 µM), without a hit: at the highest dose activity change, negative = inhibition, actives largely listed as inhibitors | 43% of 410 active; also: nearly all actives have a fitted effect of over 75% in size
HCV NS3 counter = Selectivity profile for inhibitors of NSP2Pro chikungunya virus (CHIKV): NS34A-HCV Counterscreen; HCV NS3/4A protease biochemical counterscreen; shares compounds with nsP2pro primary; Potency, µM (doses to about 50.9 µM), most hits filed as inhibitors; 20% of 410 active; also: nearly all actives have a fitted effect of over 55% in size
* marks the source's active call; other numbers are inactive results; i = inactive; ? = inconclusive; ! = not confirmed by another sample; [ ] = dose if it differs, or a comment. Calls follow the shape of the full dose curve. % is scaled to controls: 0 for no effect and ±100 for the full control effect; potency is read from the fitted curve at half-maximal effect.

SMILES	nsP2pro primary	others
COC(=O)c1c(NC(=O)CCCOc2cccc(C)c2)sc2c1C(C(=O)OC)CC2 (stereo unspecified)	1.9µM*	CHIKV nsP2 cell=15µM*!;CHIKV NSP2 FL=18µM*;Furin counterscr=-12%;NS23 peptide cs=5.2µM*;Papain counter=-11%;nsP2pro conf qHTS=2.5µM*;HCV NS3 counter=i
CCCc1ccc(-c2csc(NC(=O)c3ccncc3NS(=O)(=O)c3ccc(C)cc3)n2)cc1	-11%
COc1cccc2sc(NC(=O)c3ccc4c(c3)OCCN(C3CCC3)C4)nc12	i
CCOc1cc(CNc2ccc(O)cc2)ccc1OCc1ccc(Cl)cc1	10µM*	CHIKV nsP2 cell=13µM*;CHIKV NSP2 FL=18µM*;Furin counterscr=-22%;NS23 peptide cs=?;Papain counter=-24%;nsP2pro conf qHTS=-2%;HCV NS3 counter=?
O=C(CC1CCCC1)N1C[C@@H](CO)[C@@H]2Oc3ccc(Cl)cc3[C@@H]21	-3%
C[C@@H](O)[C@H]1C(=O)N2C(C(=O)O)=C(S[C@@H]3CN[C@H](C(=O)Nc4cccc(C(=O)O)c4)C3)[C@H](C)[C@H]12	108%
COc1cnc(-c2ccccc2C(C)C)nc1NCc1ccc(-c2cccnc2)cc1	i
O=C(Nc1ccccc1)Nc1ccc2n(c1=O)C[C@H]1C[C@@H]2CN(C(=O)c2ccccc2)C1	-19%[39.2 µM]
Cc1ccnc(NC(=S)N2CCNCC2)c1	3%
O=C1CC(c2c(F)cccc2Cl)c2c(ccc3ccccc23)N1 (stereo unspecified)	-15%
CC(=O)c1cc(C(=O)NCc2c(C)ncc3c2CCNC3)[nH]n1	-12%
Cc1nccn1C1(C(=O)O)CCN(Cc2ccc(-c3ccn[nH]3)o2)CC1	-15%
O=C1Cc2c(-c3ccoc3)n[nH]c2CN1Cc1ccccc1	-25%[39.2 µM]
O=C(O)/C=C/c1ccc(O)c(O)c1	?	CHIKV nsP2 cell=-8%;CHIKV NSP2 FL=-22%;Furin counterscr=-2%;NS23 peptide cs=3%;Papain counter=-8%;nsP2pro conf qHTS=-5%;HCV NS3 counter=?
Cc1cccc(S(=O)(=O)Nc2cnccc2C(=O)Nc2nc(-c3ccccc3)cs2)c1	i
C=CC(=O)N1CCN(c2nc(=O)n(-c3c(C)ccnc3C(C)C)c3nc(-c4c(O)cccc4F)c(F)cc23)[C@@H](C)C1	-1%
C[C@H](NCc1ccc(OCc2ccccc2F)cc1)C(N)=O	-2%
COc1ccc(-c2noc(-c3cccnc3NCc3ccco3)n2)cc1	?	CHIKV nsP2 cell=-4%
CC1(C)C[C@H]1C(=O)N/C(=C\CCCCSC[C@@H](N)C(=O)O)C(=O)O	-2%
Cc1ccc(CNS(=O)(=O)c2ccc3[nH]c4c(c3c2)CCCC4)cc1	-16%
CC(C)(C)OC(=O)N1CCN(c2ccc(NCc3ccc(-c4ccc(C(C)(C)C)cc4)o3)cc2)CC1	-1%
C=CC(C)(C)c1[nH]c2ccccc2c1C1=C(O)C(=O)C(c2c[nH]c3c(CC=C(C)C)cccc23)=C(O)C1=O	?	CHIKV nsP2 cell=19%;CHIKV NSP2 FL=32%;Furin counterscr=-12%;NS23 peptide cs=i;Papain counter=2.6µM*;nsP2pro conf qHTS=121%;HCV NS3 counter=4.1µM*
Cc1cc(C)nc(NC(=S)N2CCN(c3ncccn3)CC2)c1	-1%
Cc1ccc(Nc2ncc(C(=O)N3CCN(c4cccc(Cl)c4)CC3)c3ccccc23)cc1Cl	-20%
O=C(/C=C/c1cccnc1)NCCCCC1CCN(C(=O)c2ccccc2)CC1	?	CHIKV nsP2 cell=-28%;CHIKV NSP2 FL=18%;Furin counterscr=12%;NS23 peptide cs=i;Papain counter=-8%;nsP2pro conf qHTS=22%;HCV NS3 counter=i
SMILES	nsP2pro primary	others
Cc1cccc(N2CCN(C(c3ccccc3)c3nnc(-c4ccccc4F)o3)CC2)c1C (stereo unspecified)	-3%
CC(Cc1ccccc1)C(=O)Nc1ccc(Cl)cc1C(=O)O (stereo unspecified)	i
Cc1ccc(OCCn2c(CCNC(=O)c3ccccn3)nc3ccccc32)cc1	-3%
COC(=O)CNC(=O)c1cn2cc(-c3cccc(C(F)(F)F)c3)sc2n1	i
Cc1c(C(=O)Nc2ccc(N3C[C@@H](C)O[C@@H](C)C3)nc2)cccc1-c1ccc(OC(F)(F)F)cc1	?	CHIKV nsP2 cell=-13%;CHIKV NSP2 FL=8%;Furin counterscr=-8%;NS23 peptide cs=10%;Papain counter=-10%;nsP2pro conf qHTS=-4%;HCV NS3 counter=i
CCCN1C(=O)CCc2cc(NC(=O)NCCCOCC)ccc21	-2%
Cc1ccc(C(=O)N2CCN(c3ccc([N+](=O)[O-])cc3)CC2)cc1Cl	-6%
Brc1ccc(-c2ccc(C3Nc4cccc5cccc(c45)N3)o2)cc1	-17%
Cn1cc(C(=O)Cc2ccccc2)cc1/C=C/C(=O)NO	16%
Cc1cc(C)nc(NC(=S)N2CCN(c3nc(C)cnc3C)CC2)c1	1%
COc1cc(CCN)ccc1O	?	CHIKV nsP2 cell=8%;CHIKV NSP2 FL=-3%;Furin counterscr=3%;NS23 peptide cs=-4%;Papain counter=-8%;nsP2pro conf qHTS=-15%;HCV NS3 counter=i
CCC(c1ccccc1)c1c(O)c2ccccc2oc1=O (stereo unspecified)	-6%
Cc1cc(C)nc(NC(=S)N2CCN(Cc3cccc4ccccc34)CC2)c1	-6%
Fc1ccc(NC(=S)Nc2nnc(-c3ccncc3)s2)cc1C(F)(F)F	i
Cc1cnccc1-c1nc(Nc2ccc(F)c(F)c2)c2ccccc2n1	-3%
Oc1cccc(-c2c3nc(c(-c4cccc(O)c4)c4ccc([nH]4)c(-c4cccc(O)c4)c4nc(c(-c5cccc(O)c5)c5ccc2[nH]5)CC4)C=C3)c1	?	CHIKV nsP2 cell=2%;CHIKV NSP2 FL=18µM*;Furin counterscr=2%;NS23 peptide cs=18µM*;Papain counter=?;nsP2pro conf qHTS=14µM*;HCV NS3 counter=i
C[C@@H](COc1ccc(Oc2ccccc2)cc1)Oc1ccccn1	-10%[39.2 µM]
COC[C@@H]1CN(S(=O)(=O)c2cnc[nH]2)C[C@H]1c1ccccn1	4%
COc1ccc(S(=O)(=O)c2cc3cc(OC)ccc3oc2=O)cc1	-20%
CC1CC2(O)OC(=O)C3=C2C(CCC3)[C@@]12C[C@@H](c1ccoc1)OC2=O (stereo partly specified)	?	CHIKV nsP2 cell=-6%[33.5 µM];CHIKV NSP2 FL=?;Furin counterscr=-9%[33.5 µM];NS23 peptide cs=?;Papain counter=-10%[33.5 µM];nsP2pro conf qHTS=-38%[16.7 µM];HCV NS3 counter=1.8µM*
O=C(Nc1ccc(=O)n2c1[C@@H]1C[C@@H](CN(C(=O)COc3ccccc3)C1)C2)c1ccccc1	0%
CC(=O)N1CCN(C(=O)c2cc(-c3ccc(F)cc3)c3nncn3n2)CC1	-6%
